The list is not random: actives were taken first. Their share in the collection is about 3.5%.
GPR151 activ – activators of human GPR151, primary screen, cell-based, PathHunter beta-arrestin, luminescence. PathHunter beta-arrestin GPR151 cells. G-protein coupled receptor 151 (Homo sapiens), Q8TDV0. actives 1% (n = 650,000). activation, % at 11.2 µM; in the data active = activation above about 4.9%
MITF inh – MITF inhibitors, primary screen, biochemical, AlphaScreen, human | inhibition, % at 2.6 µM | actives 0.91% (n = 650,000) | AID 1259374, 2018 | AlphaScreen MITF homodimerization, bead proximity signal | Microphthalmia-associated transcription factor (Homo sapiens), O75030; in the data active = inhibition above about 50%
Target sequence (O75030 whole entry, looked up): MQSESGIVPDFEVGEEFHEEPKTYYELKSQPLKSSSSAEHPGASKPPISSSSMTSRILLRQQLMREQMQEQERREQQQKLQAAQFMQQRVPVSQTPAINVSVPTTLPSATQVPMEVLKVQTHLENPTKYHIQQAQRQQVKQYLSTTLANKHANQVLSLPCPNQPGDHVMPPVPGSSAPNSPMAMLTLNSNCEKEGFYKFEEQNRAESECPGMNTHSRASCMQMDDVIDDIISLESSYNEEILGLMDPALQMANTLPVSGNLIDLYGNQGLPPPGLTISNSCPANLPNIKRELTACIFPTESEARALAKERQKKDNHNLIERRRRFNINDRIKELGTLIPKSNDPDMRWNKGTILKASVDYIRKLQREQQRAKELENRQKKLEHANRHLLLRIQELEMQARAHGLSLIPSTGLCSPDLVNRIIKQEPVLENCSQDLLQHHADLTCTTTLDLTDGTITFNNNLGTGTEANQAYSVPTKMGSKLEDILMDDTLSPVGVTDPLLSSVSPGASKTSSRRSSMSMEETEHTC
TEAD-YAP block – TEAD-YAP interaction inhibition, primary screen, TEAD-YAP interaction inhibitor project, luminescence, HEK-TIYL cells; TEAD-Gal4/YAP UAS-luciferase luminescence; inhibition, % at 9.12 µM; actives 1.4% (n = 640,000); in the data active = inhibition above about 32%
FBW7 activator – FBW7 E3 ligase activators, primary screen, biochemical, AlphaScreen, human. F-box/WD repeat-containing protein 7 (Homo sapiens), Q969H0. AlphaScreen FBW7–phospho-cyclin E peptide binding, activator screen. normalized activity (activation), % at 26.1 µM. actives 0.13% (n = 650,000). AID 1259310, 2017; in the data active = normalized activity above about 1.9%;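 note: purified mutant Fbw7 with reduced substrate affinity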
MITF confirm – MITF inhibitors, retest of hits, confirmation, biochemical, AlphaScreen, triplicate. AID 1259372, 2018. actives 16% (n = 4,700). shares compounds with MITF inh. inhibition, % at 2.6 µM. AlphaScreen MITF homodimerization, biotin/His-MITF beads;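 active = inhibition above a cutoff derived from the DMSO control wells, cut at about 28% in these data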;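 note: inhibitors lower the bead chemiluminescence by keeping MITF from dimerizing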
AlphaScreen DR – AlphaScreen optical interference compounds, dose response, counter-screen, biochemical, HTS. AID 1259373, 2018. IC50, µM. actives 6% (n = 480). shares compounds with MITF inh. AlphaScreen optical interference counterscreen, cell-free; call rule not given here
AS interf ctr – AlphaScreen optical interference compounds, counter-screen for MITF inhibitor project, biochemical, triplicate; shares compounds with MITF inh; LysRS AlphaScreen counterscreen, signal interference; inhibition, % at 2.6 µM; actives 7.6% (n = 4,700); AID 1259376, 2018;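 active = inhibition above a cutoff derived from the DMSO control wells, cut at about 30% in these data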
Numbers stand for hits; i = inactive; nt = no result given; ! = not active in a repeat.

SMILES	GPR151 activ	MITF inh	TEAD-YAP block	FBW7 activator	MITF confirm	AS interf ctr	others
O=C(CN1CC(c2ccccc2)CC1=O)Nc1ccc(I)cc1 (centres undefined)	i	i	i	i	nt	nt
Cc1[nH]c2ccc(Cl)cc2c1CCN	i	i	i	i	nt	nt
COc1cc(CN2CCNCC2)cc2c1OCO2	i	i	i	i	nt	nt
O=C(CN1CCOCC1)c1cccc2ccccc12	i	56	i	i	i	i
COc1ccc(C(=O)C2CCCN(Cc3cccc(O)c3)C2)c(OC)c1 (centres undefined)	i	i	i	i	nt	nt
Fc1ccccc1CCNC1CN2CCC1CC2 (centres undefined)	i	i	i	i	nt	nt
COc1ccc(CCNCc2cc(OC)c(OC)c(OC)c2)cc1OC	i	i	i	i	nt	nt
O=[N+]([O-])c1cc(F)c(N2CCOCC2)cc1N1CCNCC1	i	i	i	i	nt	nt
CN1CCN(Cc2c(O)ccc3ccccc23)CC1	i	i	i	i	nt	nt
C[N+]1(C)C2CCC1CC(OC(=O)C(CO)c1ccccc1)C2 (centres undefined)	i	63!	i	i	i	i
Cc1nc2ccc(P(=O)(O)O)cc2s1	i	55	i	i	i	40
CCC(CC)N1CCN(Cc2ccc(OC)cc2)CC1	i	54	i	i	i	i
CCCOc1ccc(C2SCC(=O)Nc3c2c(=O)[nH]n3C2CCOC(C)(C)C2)cc1 (centres undefined)	i	i	i	i	nt	nt
CCN1CCN(Cc2c(Cl)cccc2Cl)CC1	i	69	i	i	i	i
O=[N+]([O-])c1c(Br)ccc2c1no[n+]2[O-]	i	90	i	i	80	i	AlphaScreen DR=i
CCCCn1c(C)c(C(=O)OCC)c2cc(OC(=O)CCC)c3ccccc3c21	i	i	i	i	nt	nt
CCOc1cc(CN2CCN(Cc3ccccc3)CC2)ccc1O	i	56	i	i	i	i
CCOc1cc(CN2CCN(C(C)C)CC2)ccc1OC	i	55	i	i	i	i
COc1ccc(CN2CCN(C(=O)COc3ccccc3)CC2)cc1OC	i	i	i	i	nt	nt
S=P(/N=C(/N1CCCC1)C(Cl)(Cl)Cl)(N1CCCC1)N1CCCC1	i	i	i	i	nt	nt
CCC(CC)N1CCN(Cc2cc(OC)c(OC)c(OC)c2)CC1	i	57	i	i	i	i
CCN1CCN(Cc2cc(OC)c(OC)c(OC)c2)CC1	i	52	i	i	i	i
COc1cc(CN2CCN(C(C)C)CC2)cc(OC)c1O	i	71	i	i	i	i
COc1ccc(CN2CCN(Cc3cccc(Br)c3)CC2)cc1Br	i	76	i	i	i	i
CCOC(=O)C1=C(C)OC(N)=C(C#N)C12C(=O)N(CC(N)=O)c1ccccc12 (centres undefined)	i	i	i	i	nt	nt
SMILES	GPR151 activ	MITF inh	TEAD-YAP block	FBW7 activator	MITF confirm	AS interf ctr	others
Cc1ccc2c(c1)C1CN(C)CCC1N2C(=O)c1ccccc1Cl (centres undefined)	i	i	i	i	nt	nt
COc1cccc(CCNCc2cc(OC)cc(OC)c2)c1	i	55	i	i	i	i
COc1ccc(CN2CCN(Cc3ccc(C)cc3)CC2)cc1Br	i	53	i	i	i	i
CCOc1ccc(CN2CCN(Cc3ccccc3C)CC2)cc1	i	64	i	i	i	i
N#Cc1ccc(NC(=O)COc2ccc(Br)cc2F)cc1Cl	i	i	i	i	nt	nt
CC(C)N1CCN(Cc2ccc(F)cc2)CC1	i	55	i	i	i	i
CCOP(=O)(OCC)SCc1ccccc1	i	53	i	i	i	i
CCC(C)N1CCN(Cc2ccc(Br)cc2)CC1 (centres undefined)	i	71	i	i	i	i
CCc1ccc(CN2CCN(Cc3ccc(Cl)cc3)CC2)cc1	i	76	i	i	i	i
CC(=O)Nc1cc(N/C(N)=N/[N+](=O)[O-])ccc1C	i	i	i	i	nt	nt
CCC(C)N1CCN(Cc2cccc(Cl)c2)CC1 (centres undefined)	i	i	i	i	nt	nt
Cc1ccc2nc(N3CCC(NC(C)Cc4cccs4)CC3)nc(C)c2c1 (centres undefined)	i	i	i	i	nt	nt
CC(C)NC(=O)N(Cc1ccco1)C1CCN(Cc2ccncc2)CC1	i	i	i	i	nt	nt
O=C(Cc1ccccc1)N1CCN(Cc2ccccn2)CC1	i	i	i	i	nt	nt

High-throughput results: PubChem BioAssay, The Scripps Research Institute Molecular Screening Center
